{"source": "PubChem BioAssay AID488862", "about": "(Broad Institute, 2010)", "note": "Values joined by “and” are separate entries in the source; they are usually repeats but may differ in a detail not shown here. Identical values can stand only once. In all, about 340,000 compounds went through this assay and about 1,200 (0.35%) were called active. The sample holds actives, similar compounds and a random draw of the others, so the mix is not that of the screen. A number with no mark means an inactive call. No stated cut-off is given here; in the data, active means inhibition above about 52%; inactive means the rest."}
{"test": "suppresses PrP 5' UTR mRNA reporter expression (AID 488862); further: 0 = median of the neutral control wells", "conditions": "cell-based PrP 5' UTR mRNA reporter, plate reader; stronger effect = higher value; concentration not given here"}
{"compound": "Cc1ccsc1C(=O)OCC(=O)Nc1cccc(F)c1", "inhibition": "-13.8%"}
{"compound": "Cc1cc(C)nc(/N=C2\\NC(=O)CC(C(=O)O)N2c2ccc(Cl)cc2Cl)n1", "note": "(centres undefined)", "inhibition": "-13.6%"}
{"compound": "COc1cccc(NC(=O)N2CCCC2C(=O)NC2CCCCC2)c1", "note": "(centres undefined)", "inhibition": "-31.7%"}
{"compound": "CC1O[C@@H](OC2C(O)C(C)O[C@H](OC(=O)[C@]34CCC(C)(C)C[C@H]3C3=CCC5[C@@]6(C)CC(O)C(O[C@@H]7OC(CO)C(O)[C@@H](O)[C@@H]7O)[C@@](C)(C(=O)O)C6CC[C@@]5(C)[C@]3(CO)CC4)C2O[C@H]2OC(C)[C@@H](O[C@@H]3OCC(O[C@@H]4OC(CO)C(O)[C@H](O)C4O)[C@@H](O)[C@@H]3O)[C@H](O)C2O)C(O)C(O)C1O", "note": "(some centres undefined)", "inhibition": "-19.6%"}
{"compound": "COc1ccc(S(=O)(=O)Nc2ccc3oc(C)c(C(C)=O)c3c2)cc1", "inhibition": "-20.1%"}
{"compound": "COc1ccc(NS(=O)(=O)c2ccc3oc(SCC(N)=O)nc3c2)cc1", "inhibition": "-11.7%"}
{"compound": "Cn1c(CC(=O)NNC(=O)c2ccccc2F)nc2ccccc21", "inhibition": "-14.3%"}
{"compound": "COc1cccc2c1OCC(C(=O)NCc1ccc(Cl)cc1Cl)=C2", "inhibition": "-13%"}
{"compound": "OCC1(Cc2ccccc2)CCN(Cc2cc3ccccc3o2)CC1", "inhibition": "74.7% (active)"}
{"compound": "Cc1ccc(N(C(=O)C(F)(F)F)C(C(=O)NC2CCCCC2)c2ccncc2)cc1C", "note": "(centres undefined)", "inhibition": "-20.4%"}
{"compound": "O=C(CN1C(=O)c2ccccc2S1(=O)=O)N1CCc2ccccc21", "inhibition": "62.6% (active)"}
{"compound": "Cc1cc(NC(=O)CCC(=O)N(CC(=O)NC2CCCC2)c2ccc(F)cc2)no1", "inhibition": "-5.73%"}
{"compound": "CC(C)(C)c1ccc(OC(=O)N2CCCCC2)cc1", "inhibition": "-72.8%"}
{"compound": "CCOCCCNC(=O)C(=O)NCCCOCC", "inhibition": "-28.8%"}
{"compound": "CCOc1ccc(N/C=C/C(=O)c2cc(OC)c(OC)c(OC)c2)cc1", "inhibition": "-105%"}
{"compound": "C=C(C)CSc1nc(N)c2c3c(sc2n1)CCC3", "inhibition": "-92.1%"}
{"compound": "CC1(C)O[C@@H]2[C@H](O1)[C@@H](COS(=O)(=O)O)O[C@H]2n1cnc2c(=O)[nH]cnc21", "inhibition": "-8.78%"}
{"compound": "N#Cc1nc(N)nc(N(c2ccccc2)c2ccccc2)n1", "inhibition": "-20.2%"}
{"compound": "Cc1cccc([C@@H]2[C@@H]3C(=O)N(Cc4ccccc4)C(=O)[C@@H]3[C@]3(C)C(=O)N(c4ccc(Br)cc4)C(=O)N23)c1", "inhibition": "-3.38%"}
{"compound": "O=C(COc1cc(Cl)c(Cl)cc1Cl)NCCc1ccccn1", "inhibition": "-11.6%"}
{"compound": "Cn1c(-c2ccccc2)c[n+]2c1CCCCC2", "inhibition": "-9.16%"}
{"compound": "O=C(Nc1ccc(Br)cn1)C1CCN(S(=O)(=O)c2cccs2)CC1", "inhibition": "-7.76%"}
{"compound": "O=C(NCCCN1CCOCC1)c1ccccc1NS(=O)(=O)c1ccc(Br)cc1", "inhibition": "-22.1%"}
{"compound": "O=C(O)c1cccnc1NC1CCCC1", "inhibition": "-17.1%"}
{"compound": "Cn1c(Cc2cccs2)nnc1SCC(=O)Nc1ccccc1", "inhibition": "-26.4%"}
{"compound": "COc1ccc(C(=O)N[C@H](C(=O)NCc2ccccc2)C(C)C)cc1", "inhibition": "-2.13%"}
{"compound": "Cc1nc(N=C(N)N)nc2c(C)cccc12", "inhibition": "-22.8%"}
{"compound": "O=C(COC(=O)C1CCCCC1)Nc1ccc([N+](=O)[O-])cc1", "inhibition": "5.99%"}
{"compound": "COC(=O)N1CN(C(=O)OC)CN(C(=O)OC)C1", "inhibition": "-16.8%"}
{"compound": "CCCn1nc(NS(=O)(=O)c2ccccc2)c2cc3cc(C)ccc3nc21", "inhibition": "-7.37%"}
{"compound": "CCn1c(=O)c(=O)[nH]c2c(=O)oc3ccc(S(=O)(=O)Nc4ccc(OC)cc4)cc3c21", "inhibition": "69% (active)"}
{"compound": "COc1cc(NS(=O)(=O)c2ccc(NC(=S)NC(=O)c3ccccc3)cc2)nc(OC)n1", "inhibition": "1.17%"}
{"compound": "O=C(C1=C[C@H](c2coc3ccccc3c2=O)C[C@H](OCc2ccc(CO)cc2)O1)N1CCOCC1", "inhibition": "-9.97%"}
{"compound": "O=S(=O)(Nc1ccc2nc(N3CCOCC3)sc2c1)c1ccccc1", "inhibition": "-104%"}
{"compound": "COc1ccc(OC)c(S(=O)(=O)Nc2cccc(-c3ccc4nncn4n3)c2)c1", "inhibition": "-13.4%"}
{"compound": "Cc1cc(NC(=O)/C=C/C(=O)N(CC(=O)NC2CCCC2)c2ccc(F)cc2)no1", "inhibition": "53.2% (active)"}
{"compound": "O=C1OCC2=C1C(c1ccc(Cl)cc1)c1cc3c(cc1O2)OCO3", "note": "(centres undefined)", "inhibition": "16.1%"}
{"compound": "O=C1C(=O)N(c2ccccc2)C(c2ccccc2)C1c1ccccc1", "note": "(centres undefined)", "inhibition": "-4.98%"}
{"compound": "O=C(CCc1ccccc1)NCCc1cccs1", "inhibition": "-25.9%"}
{"compound": "CCOc1cc(NS(=O)(=O)c2ccc(OC)cc2)c(OCC)cc1NC(C)=O", "inhibition": "64.1% (active)"}
{"compound": "C=CCOc1ccc(/C=C2\\SC(=S)N(CCC(=O)O)C2=O)cc1", "inhibition": "79.7% (active)"}
{"compound": "C/C(=N\\NC(=O)c1ccc2ccccc2c1)c1cccnc1", "inhibition": "-12.7%"}
{"compound": "COc1ccc(Nc2ncnc3ccc(Br)cc23)c(OC)c1", "inhibition": "72.3% (active)"}
{"compound": "CC(C)c1ccc(/C=C/C(=O)NCCCN2CCOCC2)cc1", "inhibition": "-9.62%"}
{"compound": "Nc1ccc([N+](=O)[O-])cc1", "inhibition": "3.7%"}
{"compound": "CC(NC(=O)c1cccc2ccccc12)c1ccc2c(c1)CCCC2", "note": "(centres undefined)", "inhibition": "-15.9%"}
{"compound": "CCc1nn(CCCN2CCN(c3cccc(Cl)c3)CC2)c(=O)n1CCOc1ccccc1", "inhibition": "-17.3% and 2.12%"}
{"compound": "CCOc1cc(NC(=O)CCl)c(OCC)cc1NC(C)=O", "inhibition": "-34.2%"}
{"compound": "CCCOc1ccccc1C1CC(=O)Nc2cc3c(cc21)OCO3", "note": "(centres undefined)", "inhibition": "-21.5%"}
{"compound": "Cc1ccc(CCC(=O)Nc2ncc(Cc3cc(Cl)ccc3Cl)s2)o1", "inhibition": "78% (active)"}
{"compound": "CC(=NCc1ccco1)c1c(C(F)(F)F)[nH]n(-c2nc3ccccc3s2)c1=O", "inhibition": "0.0675%"}
{"compound": "COc1ccc(C(=O)/C=C/Nc2ccccn2)cc1", "inhibition": "66% (active)"}
{"compound": "CCCOC(=O)c1[nH]c2c(c1C)C(=O)CC(c1cccs1)C2", "note": "(centres undefined)", "inhibition": "60.4% (active)"}
{"compound": "NC(=O)c1oc2ccccc2c1NC(=O)CS(=O)(=O)c1ccccc1", "inhibition": "10.2%"}
